The whole screen tested about 1,900 compounds, of which about 1,200 (63%) were called active.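 Rule for the calls: active = mean activation above the mean of solvent-only control wells plus 3 SD (cut at about 22% in these data); inactive = the rest.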 So high a share suggests a set chosen from earlier hits. The list is a sample of the results.
Assay: frataxin GAA30 reporter activation – cell-based, luminescence, HEK293, lucGAA30, triplicate, counter-screen for GAA850 frataxin promoter activator project, confirmation (AID 588350);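 note: counterscreen of GAA850 promoter hits where activity marks nonselective or luminescence artifacts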
Conditions: HEK293 lucGAA30 FXN promoter luciferase, 24 h; at 6 µM; stronger effect = higher value; DMSO = 0%, 5 µM ipriflavone = 100%

Which activation does the source give for CC(C)(C)C(=O)c1cnc(Nc2ccccc2)s1 here?
The activation was 126% (active).

Which activation does the source give for COc1ccc(-c2csc(Cc3nc(O)cs3)n2)cc1 here?
Its activation is -53.3% (inactive).

Which activation does the source give for O=C(CSc1cccc2cccnc12)N/N=C/c1cccnc1 here?
The activation was -15.3% (inactive).

For Fc1ccccc1/C=N/Nc1cc(N2CCCCC2)ncn1, which activation is on record?
Its activation is 118% (active).

For O=[N+]([O-])c1ccc(C=Nc2ccc(Cl)cc2Cl)s1, which activation is on record?
Its activation is -6.04% (inactive).

For CN(C)CCNC(=O)c1ccc(Cl)c2cc3ccccc3nc12, which activation is on record?
Its activation is -3.95% (inactive).

For Cc1ccc(C(=O)NNc2ncnc3ccccc23)cc1, which activation is on record?
The activation was 79.1% (active).

Which activation does the source give for O=c1[nH]cnc2c1c(-c1ccccc1)cn2-c1ccc(F)cc1 here?
Its activation is 11.4% (inactive).

With CC1(C(=O)N/N=C/c2cc3c(cc2Br)OCO3)CC1(Br)Br (stereo not given) as the compound, how does the activation read?
Its activation is 30.7% (active).

With CCOc1ccc(Nc2oc(Cc3ccccc3)nc2C#N)cc1 as the compound, how does the activation read?
The activation was 58.9% (active).

Which activation does the source give for CCc1ccc(N(C(=O)c2csnn2)C(C(=O)NC2CCCCC2)c2ccncc2)cc1 (stereo not given) here?
Its activation is 26.5% (active).

For Cc1ccc(-n2c(C)cc(/C=C(\C#N)C(=O)NCC3CCCO3)c2C)cc1 (stereo not given), which activation is on record?
The activation was 110% (active).

For COc1ccc(N(CCC#N)S(=O)(=O)c2ccc(Cl)cc2)cc1, which activation is on record?
Its activation is 11.8% (inactive).

Which activation does the source give for Cc1ccc(NC(=O)c2sc3nc(N)c(C#N)cc3c2N)cc1 here?
The activation was 61.2% (active).

For CCOC(=O)c1cc2c(=O)n3ccccc3nc2n(CC(C)C)c1=NC(=O)c1c(-c2c(F)cccc2Cl)noc1C, which activation is on record?
Its activation is -0.82% (inactive).

Which activation does the source give for COc1ccc(-c2csc(Nc3ccc(O)cc3)n2)cc1 here?
Its activation is 107% (active).

With Cc1cc(C)n2nc(CNS(=O)(=O)c3c(F)c(F)c(F)c(F)c3F)nc2n1 as the compound, how does the activation read?
The activation was 21.4% (inactive).

Which activation does the source give for c1ccc(-c2cc(-c3ccccc3)[nH]n2)cc1 here?
The activation was 129% (active).

For COc1ccc(NC(=O)CSc2nc(SC)ns2)c(OC)c1, which activation is on record?
Its activation is 119% (active).

Which activation does the source give for CC[C@]1(C(=O)OC)[C@H]2C(=O)N(Cc3ccccc3)C(=O)[C@H]2[C@H]2CN=C(SCc3ccc(C#N)cc3)N21 here?
Its activation is 23.6% (active).

For CN1C(=O)/C(=C\c2cc(Br)cs2)c2ccccc21, which activation is on record?
The activation was 102% (active).

Which activation does the source give for CN(C)C(=S)N=c1ssc(=S)n1Cc1ccco1 here?
The activation was 12.5% (inactive).

Which activation does the source give for C=C1c2c(Cl)ccc(O)c2C(O)=C2C(=O)[C@]3(O)C(O)=C(C(N)=O)C(=O)[C@@H](N(C)C)[C@@H]3[C@@H](O)C12 (stereo not given in full) here?
The activation was 18.7% (inactive).

For COc1ccc(-n2cc(-c3ccccc3)c3c(=S)nc[nH]c32)cc1, which activation is on record?
Its activation is 15.8% (inactive).

Which activation does the source give for O=C(CC1NCCc2ccccc21)Nc1cccc(Cl)c1 (stereo not given) here?
Its activation is 69% (active).

With C[C@@]12C(=O)N(c3cccc(Br)c3)C(=O)N1[C@H](c1ccc(Cl)cc1)[C@@H]1C(=O)N(C3CCCCC3)C(=O)[C@@H]12 as the compound, how does the activation read?
Its activation is 0.25% (inactive).

With O=c1oc2ccccc2cc1-c1csc(Nc2ccc(O)cc2)n1 as the compound, how does the activation read?
Its activation is 148% (active).

For COc1ccccc1C1=Nc2cccc3cccc(c23)N1, which activation is on record?
The activation was 15.9% (inactive).

Which activation does the source give for O=C(Nc1nnc(S(=O)(=O)N2CCCCCC2)s1)c1cccc(Br)c1 here?
Its activation is 31.3% (active).

With Cn1c(CCN2CCCCCC2)nc2cc(NC(=O)Nc3ccccc3)ccc21 as the compound, how does the activation read?
Its activation is 122% (active).

Which activation does the source give for CCCCCOc1ccc(CSC2=NCCN2)cc1[N+](=O)[O-] here?
The activation was 79.1% (active).

With CC(C)(C)N1C(=O)[C@H]2[C@@H](c3ccc(Br)cc3)N3C(=O)N(c4cccc(Cl)c4)C(=O)[C@@]3(C)[C@H]2C1=O as the compound, how does the activation read?
The activation was 20.4% (inactive).

For COCCn1c(=NC(=O)c2ccccc2[N+](=O)[O-])sc2cc(S(C)(=O)=O)ccc21, which activation is on record?
Its activation is 51.5% (active).

For Cc1ccc(-c2c3c(=O)n(C)c(=O)n(C)c3cn2-n2cnnc2)cc1, which activation is on record?
Its activation is -0.74% (inactive).

For Cc1cc(=O)oc(C)c1C(=O)NCc1ccc(F)cc1, which activation is on record?
Its activation is 14.5% (inactive).

Which activation does the source give for Cc1ccc(C2Nc3cccc4cccc(c34)N2)cc1 here?
Its activation is 24.8% (active).

For CN(C)[C@@H]1C(=O)C(C(N)=O)=C(O)[C@@]2(O)C(=O)C3=C(O)c4c(O)ccc(Cl)c4[C@@H](O)[C@H]3C[C@@H]12, which activation is on record?
The activation was 25.7% (active).

With CC(Sc1nc2c([nH]c3ccccc32)c(=O)n1C)c1ccccc1 (stereo not given) as the compound, how does the activation read?
Its activation is 22.8% (active).

Which activation does the source give for CC(C)CCC(C)NC(=O)c1ccc2nccnc2c1 (stereo not given) here?
The activation was 77% (active).

Which activation does the source give for COc1cc(C#Cc2ccc3cc(CCCO)oc(=O)c3c2)cc(OC)c1 here?
Its activation is 7.14% (inactive).

Which activation does the source give for Cc1ccc2cc(/C=N/Nc3ccc(C(=O)O)cc3)c(Cl)nc2c1 here?
The activation was 109% (active).

With COc1cc(/C=N/Nc2nc3ccccc3s2)ccc1O as the compound, how does the activation read?
The activation was 124% (active).

For CC(C)(C)c1ccc(C(=O)NCc2ccco2)cc1, which activation is on record?
The activation was 102% (active).

For O=C(Nc1ccc2c(c1)OCCO2)c1cnccn1, which activation is on record?
The activation was 87.7% (active).

For O=C(COc1ccc(Cl)cc1Cl)NCCCNC(=O)c1cnccn1, which activation is on record?
Its activation is 11.8% (inactive).

With O=C1N=C(N2CCCC2)S/C1=C\c1cccc(Br)c1 as the compound, how does the activation read?
The activation was 60.8% (active).

For COc1ccc(/C=C/C(=O)Nc2ccc(C34CC5CC(CC(O)(C5)C3)C4)cc2)cc1OC, which activation is on record?
The activation was 64.1% (active).

For O=C(CN(c1cc(C(F)(F)F)ccc1Cl)S(=O)(=O)c1ccccc1)NCc1cccnc1, which activation is on record?
Its activation is 20.5% (inactive).

For Cc1noc(C)c1-c1ccc2ncnc(NC(C)c3ccco3)c2c1 (stereo not given), which activation is on record?
Its activation is 40.9% (active).

With Cc1cc(C(=O)N/N=C\C(Br)=C\c2ccccc2)c(C)o1 as the compound, how does the activation read?
The activation was 58.9% (active).

With CSc1nc(N)c(C#N)c(-c2ccccc2Cl)c1C#N as the compound, how does the activation read?
Its activation is 25.8% (active).

Which activation does the source give for CC1(C(=O)NCc2cccc3ccccc23)CCN1Cc1ccc(-c2ccccc2)o1 (stereo not given) here?
Its activation is 24.2% (active).

Which activation does the source give for Cc1cc(C)nc(S/C=C/C(=O)c2ccccc2)n1 here?
The activation was -58.6% (inactive).

With Fc1ccc2nc(N3CCCCC3)sc2c1 as the compound, how does the activation read?
The activation was 95.9% (active).

For CCC(=O)NC(=Nc1nc2ccccc2s1)NC(=O)CC, which activation is on record?
The activation was 129% (active).

Which activation does the source give for CC1(Cc2cccc(C#N)c2)C(=O)Nc2ccc(-c3cccc(C(F)(F)F)c3)cc21 (stereo not given) here?
Its activation is 10.6% (inactive).

For CCCCNC(=O)N(O)C1N(/N=C/c2ccccc2O)C(=S)SC1(C)C (stereo not given), which activation is on record?
Its activation is 26.7% (active).

Which activation does the source give for CN(C)S(=O)(=O)c1ccc2oc(SCC(=O)Nc3ccccc3F)nc2c1 here?
The activation was 127% (active).

Which activation does the source give for CC[C@@]12C(=O)N(c3ccccc3)C(=O)N1[C@H](c1ccc(Br)cc1)[C@@H]1C(=O)N(C(C)(C)C)C(=O)[C@@H]12 here?
Its activation is 21.7% (inactive).

Which activation does the source give for O=C1[C@H]2[C@@H](c3ccc(F)cc3)N3C(=O)N(c4ccc(C(F)(F)F)cc4)C(=O)[C@@]3(Cc3ccccc3)[C@H]2C(=O)N1C1CCCCC1 here?
Its activation is 26.3% (active).

Reference: PubChem BioAssay AID588350 (The Scripps Research Institute Molecular Screening Center, 2011)
